Screening data (PubChem)
UBC13 inh: human UBC13 polyubiquitination inhibition; AID 485273; P61088; inhibition, % at 20 µM; UBC13 polyubiquitin chain formation, TR-FRET; hit rate 0.47% among 330,000; in the data active means inhibition above about 45%, passing the limit was not always enough; inconclusive means no clear call, values can overlap the other calls
Target sequence (P61088 whole entry, looked up): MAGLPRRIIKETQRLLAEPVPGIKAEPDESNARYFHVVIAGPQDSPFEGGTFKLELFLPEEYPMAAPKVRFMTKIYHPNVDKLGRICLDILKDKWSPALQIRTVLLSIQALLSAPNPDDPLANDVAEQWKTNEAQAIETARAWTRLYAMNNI
NALP1 inh: inhibitors of NALP1 inflammasome in yeast; S. cerevisiae NALP1/ASC/caspase-1 growth, X-gal OD620, 72 h; inhibition, % at 10 µM; hit rate 0.61% among 280,000; in the data active means inhibition mostly above about 24%, no sharp cut-off; inactive means mostly below about 32%
CR mimetic SO: yeast age-related superoxide inhibition as caloric restriction mimetic; superoxide response (% of plate mean), % at 10 µM; hit rate 0.18% among 330,000; S. cerevisiae aged cells, superoxide DHE fluorescence; stronger effect = lower value; AID 2690;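 active means superoxide response under a set limit, about three screen SD below normal, cut at about 65% in these data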;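 further: yeast aged for seven days with compound at 30 °C before DHE staining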
dFosB activator: enhances mouse delta FosB homodimer DNA binding; purified delta FosB, TAMRA-CDK5 oligo fluorescence polarization; percent of positive-control signal above neutral wells; activation, % at 25 µM; hit rate 0.99% among 340,000; AID 493131;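 active means mean activation above about 17%, with every replicate also reaching it, limit read from the data, passing the limit was not always enough; inconclusive means only one of the two conditions met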
Target sequence (P13346 whole entry, looked up): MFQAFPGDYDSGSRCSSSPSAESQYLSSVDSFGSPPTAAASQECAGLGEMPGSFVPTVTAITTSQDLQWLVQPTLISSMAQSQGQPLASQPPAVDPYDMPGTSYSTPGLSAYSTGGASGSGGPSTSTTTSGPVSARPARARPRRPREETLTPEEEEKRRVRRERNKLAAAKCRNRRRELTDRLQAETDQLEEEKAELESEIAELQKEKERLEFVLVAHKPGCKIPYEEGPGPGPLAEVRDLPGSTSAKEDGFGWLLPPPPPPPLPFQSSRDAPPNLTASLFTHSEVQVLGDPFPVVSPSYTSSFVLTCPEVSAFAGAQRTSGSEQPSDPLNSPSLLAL
GRIN3A LBD mod: modulates the human NR3A ligand-binding domain | NR3A LBD differential scanning fluorimetry, Tm shift; 0% = protein alone, 100% = glycine-bound protein | Tm shift relative to glycine control, % at 25 µM | hit rate 2.5% among 340,000 | AID 1259313;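 active means melting temperature shift of at least 10% of the positive control shift, at one fixed dose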
Large screens that a line does not name were inactive. The list is not random: actives were taken first. Their share in the collection is about 4.3%.

CN(c1ccc(OCc2nnc(-c3ccccc3)o2)cc1)S(=O)(=O)c1ccccc1	GRIN3A LBD mod 20.4
CSCCC(NC(=O)c1ccccc1)C(=O)N(C)CC(=O)Nc1ccc(N2CCOCC2)cc1 (stereo not given)	GRIN3A LBD mod 13
CCC(=O)c1c[nH]c(C(=O)NCCCn2ccnc2)c1	GRIN3A LBD mod 12
O=C(Nc1ncc(S(=O)(=O)c2ccc([N+](=O)[O-])cc2)s1)c1cccc2ccccc12	GRIN3A LBD mod 10.8
N=C1/C(=C/c2cccs2)C(=O)N=C2SN=C(SCc3ccccc3)N12	none
CCOc1ccc(-n2c(SCC(=O)Nc3ccccc3CC)nc3n[nH]c(C)c3c2=N)cc1	none (no result: dFosB activator, GRIN3A LBD mod)
COc1ccc(C=NNc2ccc(S(=O)(=O)Nc3ccccc3C(=O)O)cc2[N+](=O)[O-])c(OC)c1	GRIN3A LBD mod 457.2 (no result: NALP1 inh)
O=C(N/N=C/c1ccccc1)c1[nH]c2ccc(Br)cc2c1-c1ccccc1	GRIN3A LBD mod 27
CC(=O)Nc1ccc(OCc2cccc([N+](=O)[O-])c2)cc1	none
CCc1nnc(NC(=O)c2ccc(-c3ccc(Cl)cc3)o2)s1	GRIN3A LBD mod 15
COC(=O)CN1C(=S)N(c2ccc(F)cc2)C(=O)C1CC(=O)Nc1ccc(F)cc1 (stereo not given)	none
CCOc1ccccc1NC(=O)C(OC(=O)c1ccccc1NS(=O)(=O)c1cccs1)c1ccccc1 (stereo not given)	none
O=C(NNC(=S)Nc1ccc(Cl)c(Cl)c1)c1cccc([N+](=O)[O-])c1	GRIN3A LBD mod 22 (no result: NALP1 inh, dFosB activator)
CCC(=O)n1nc(-c2ccc(OC)cc2)nc1N	NALP1 inh 24
O=C1CCCCN1CC(=O)N1CCCC(Nc2ccc(F)cc2)C1 (stereo not given)	none
C/C(=N\OC(=O)Nc1ccc(Cl)cc1)c1ccc(F)c(F)c1	GRIN3A LBD mod 36
O=C1[C@@H]2Cc3c([nH]c4ccccc34)C(c3cccc(Br)c3)N2C(=O)CN1C1CCN(Cc2ccccc2)CC1 (stereo not given in full)	dFosB activator 66
Cc1ccccc1N=C1SC(CC(=O)Nc2ccc3ccccc3c2)C(=O)N1Cc1ccccn1 (stereo not given)	GRIN3A LBD mod 21.6
O=C(Nc1ncc2c(n1)CC(c1ccccc1)CC2=O)c1ccco1 (stereo not given)	none
CCc1c(C)c(C#N)c2nc3ccccc3n2c1NC	none
CCCCCCn1ccc(=N)cc1	none
COC(=O)CN1C(=S)N(Cc2ccccc2)C(=O)C1CC(=O)Nc1ccc(Br)cc1 (stereo not given)	GRIN3A LBD mod 18
Cc1c(C)c2cccnc2c2ncccc12	none (no result: NALP1 inh)
COc1ccc(C2CC(c3ccc(Cl)cc3)=NN2c2ccc(S(N)(=O)=O)cc2)cc1 (stereo not given)	GRIN3A LBD mod 37 (no result: UBC13 inh, NALP1 inh)
COc1ccc(N2CCN(C(=O)COC(=O)CCOc3ccc(C)cc3)CC2)cc1	none (no result: NALP1 inh)
COc1ccc(-c2noc(CCC(=O)NC3CCCCC3)n2)cc1	none
CC1(C)Cc2nc(NCCCO)c(C#N)cc2CO1	GRIN3A LBD mod 16
CC(=O)c1cccc(NC(=O)Nc2ccc3c(c2)CCC3)c1	GRIN3A LBD mod 22
CCOCc1c(C(=O)Nc2cc(OCC)c(N3CCOCC3)cc2OCC)oc2ccccc12	NALP1 inh 36.0
COc1cc(C(O)c2nc3ccccc3n2C(C)C)cc(OC)c1OC (stereo not given)	none
Cc1ccc(S(=O)(=O)N(CCC(=O)NCC(c2ccccc2)N(C)C)c2ccccc2)cc1 (stereo not given)	none (no result: UBC13 inh, NALP1 inh, CR mimetic SO)
O=[N+]([O-])c1ccc(NCCOc2ccccc2Cl)nc1	GRIN3A LBD mod 16.2
Cc1cc(Nc2cccc(Cl)c2)nc(-c2ccccc2O)n1	GRIN3A LBD mod 36.6
CCOc1ccc(NC(=O)Cn2nnc(C(=O)NCCc3ccc(OC)c(OC)c3)c2N)cc1	dFosB activator 32.3
O=C(Cc1csc(Nc2nc(=S)[nH]c3ccccc23)n1)NCc1ccc(Cl)cc1	none
COc1ccccc1NC(=O)Cn1nnc(-c2ccccc2NC(=O)c2ccco2)n1	none
COC(=O)C1=C(C)NC(=O)NC1c1ccc(OC(=O)c2ccco2)cc1 (stereo not given)	NALP1 inh 17.9
COc1ccc(NC(=O)C(Cc2cc(C)cc(C)c2)C(C)C(=O)O)cc1 (stereo not given)	none
C/C(CC(=O)NCCN1CCOCC1)=N\NC(=O)c1ccncc1	none
Cn1c(=O)c2c(nc(Sc3ncnn3CC(=O)NC3CCCCC3)n2C)n(C)c1=O	none (no result: NALP1 inh)
COCCNC(=O)CCn1nc(-c2ccc(C)cc2)ccc1=O	none
COc1cccc(NC(=O)CN(C)C(=O)/C=C/c2cn(-c3ccccc3)nc2-c2ccc(C)cc2)c1	GRIN3A LBD mod 17 (no result: NALP1 inh)
CCN(C(=O)COn1nnc2ccc(S(=O)(=O)N(C)C)cc21)C1CCS(=O)(=O)C1 (stereo not given)	none (no result: NALP1 inh)
Cc1cccc(/N=C/c2c(O)c3ccccc3oc2=O)n1	NALP1 inh 27.1
O=C(Nc1nnc(CSCc2ccc(F)cc2)s1)c1cccc([N+](=O)[O-])c1	none
CCNC(=S)Nc1cccc([N+](=O)[O-])c1	none (no result: dFosB activator, GRIN3A LBD mod)
CC(/C=C1\SC(=S)N(CC(=O)O)C1=O)=C\c1ccccc1	none
Cc1cccn2c(=S)[nH]nc12	none (no result: UBC13 inh, NALP1 inh, CR mimetic SO)
CCCc1nn2c(=O)cc(CSCC(=O)Nc3ccc(C)cc3)nc2s1	none
CCn1cc(CN2CCC(n3nccc3NC(=O)c3ccc4c(c3)OCO4)CC2)c(C)n1	none
Oc1ccc(/C=N/n2c3ccccc3c3ccccc32)cc1	GRIN3A LBD mod 16
Cc1ccc2c(c1)c(N=Nc1ccc([N+](=O)[O-])cc1)c(O)n2C	NALP1 inh 33
CC(C)(C)OC(=O)N1CCCC(C(=O)Nc2cccc(C(=O)NCCCCc3ccccc3)c2)C1 (stereo not given)	none (no result: UBC13 inh, NALP1 inh, CR mimetic SO)
COc1cccc(NC(=O)COC(=O)c2c3c(nc4ccccc24)CCC(C)C3)c1 (stereo not given)	GRIN3A LBD mod 19
Cc1cc([N+](=O)[O-])ccc1-c1ccc(C2Nc3ccccc3C(=O)N2O)o1 (stereo not given)	GRIN3A LBD mod 30.0
Cn1c(=O)cc(OCC(=O)NCCCN2CCN(c3ccccc3F)CC2)c2ccccc21	none
CC1CCC(NC(=O)C2CC(=O)N(c3ccc(Cl)cc3)C2)CC1 (stereo not given)	none
CCOC(=O)c1c(-c2ccccc2)csc1N1C(=O)Nc2ccccc2N1O	none
Cc1cccc(NC(=O)C2CCCN(S(=O)(=O)c3ccc4[nH]c(=O)ccc4c3)C2)c1 (stereo not given)	dFosB activator 44.6
COC(=O)c1ccc(C2c3[nH]c4ccccc4c3C[C@H]3C(=O)N(C4CCN(Cc5ccccc5)CC4)CC(=O)N23)cc1 (stereo not given in full)	dFosB activator 55
CCOc1ccc(S(=O)(=O)Nc2cccc(C(=O)N3CCN(c4ccc(OC)cc4)CC3)c2)cc1	none
Cc1ccc(C2CC(=O)Oc3cc(C)c(Br)c(C)c32)cc1 (stereo not given)	GRIN3A LBD mod 18.1 (no result: UBC13 inh, NALP1 inh)
Cc1nc(C)c(-c2csc(Nc3ccc(S(N)(=O)=O)cc3)n2)s1	GRIN3A LBD mod 32
O=C(Cn1cnc([N+](=O)[O-])c1)Nc1cc(Oc2ccc(Cl)cc2Cl)cc([N+](=O)[O-])c1	GRIN3A LBD mod 12
O=C(Nc1ccc(Cl)c(Cl)c1)Nc1ccccc1NS(=O)(=O)c1cccs1	GRIN3A LBD mod 34
Cc1oc(-c2cc3c(cc2Cl)OCO3)nc1CN1CCCC1c1ccc(F)cc1 (stereo not given)	none
CCC1CCCCN1CCCNC(=O)c1ccc2c(c1)NC(=O)CS2 (stereo not given)	none
O=C(NN1C(=O)c2cc(Br)ccc2NC1c1ccccc1Cl)c1ccncc1 (stereo not given)	none
O=C(NN1C(=O)c2cc(Br)ccc2NC1c1cc(Br)cc(Br)c1O)c1ccncc1 (stereo not given)	NALP1 inh 57.3
CC(C)NC(=S)N=Nc1c(O)[nH]c2ccc([N+](=O)[O-])cc12	UBC13 inh inconclusive, GRIN3A LBD mod 18.0
COc1ccc(Cn2c(O)c(C=Nc3ccc(O)cc3)c3ccccc3c2=O)cc1	GRIN3A LBD mod 23
O=C(Cc1ccccc1F)OCN1C(=O)c2ccccc2C1=O	none (no result: CR mimetic SO)
